In the supplement of paper PMC8975748:
Where a name gives a salt, the structure may show the parent alone.

The compounds below were run on Saccharomyces cerevisiae BY4741 SeMeCo community (assay: z-score of subpopulation abundance vs DMSO median, subpopulation auxotrophic for LU; higher = larger share of this subpopulation than in DMSO controls). Settings: 10 µM; 24 h; SM minimal medium; subpopulation (auxotrophy): LU.
Experimental: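 Fluorescent four-plasmid SeMeCo (self-establishing metabolically cooperating S. cerevisiae BY4741 community; plasmids pH-mRuby2, pL-mWasabi, pU-eCFP, pM-TagRFP657) was grown 24 h in minimal SM medium with each Selleck FDA-approved drug at 10 µM in 384-well plates. Cells were fixed and imaged by high-content confocal microscopy. For each auxotrophic subpopulation (and the prototroph), a z-score gives the deviation from the DMSO vehicle-control population median.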
`CN(C)C(=O)Oc1ccc[n+](C)c1` [Pyridostigmine Bromide] was tested, and the “z-score of subpopulation abundance” value was 0.57.
With `C=CCN1C[C@H](C(=O)N(CCCN(C)C)C(=O)NCC)C[C@@H]2c3cccc4[nH]cc(c34)C[C@H]21` [Cabergoline] the “z-score of subpopulation abundance” value was 1.61.
In the case of `CCN(C)C(=O)Oc1cccc([C@H](C)N(C)C)c1` [Rivastigmine Tartrate], the “z-score of subpopulation abundance” value is reported as 0.44.
With `O=c1[nH]c2ccccc2n1CCCN1CCC(n2c(=O)[nH]c3cc(Cl)ccc32)CC1` [Domperidone] the “z-score of subpopulation abundance” value was 0.48.
In the case of `CCN(CC)CCOC(=O)C(O)(c1ccccc1)c1ccccc1` [Benactyzine hydrochloride], the “z-score of subpopulation abundance” value is reported as 1.57.
`CC[C@H]1[C@@H]2C[C@H]3[C@@H]4N(C)c5ccccc5[C@]45C[C@@H]([C@@H]2[C@H]5O)N3[C@@H]1O` [Ajmaline] was tested, and the “z-score of subpopulation abundance” value was -0.26.
`Nc1nc(N)nc(NC2CC2)n1` [Cyromazine] was tested, and the “z-score of subpopulation abundance” value was 0.73.
With `COc1ccc2c(c1)[C@]13CCCC[C@@H]1[C@H](C2)N(C)CC3` [Dextromethorphan hydrobromide hydrate] the “z-score of subpopulation abundance” value was 0.05.
In the case of `Cc1cc(C(C#N)c2ccc(Cl)cc2)c(Cl)cc1NC(=O)c1cc(I)cc(I)c1O` (stereo not given) [Closantel], the “z-score of subpopulation abundance” value is reported as 0.89.
For `CC[N+](C)(CC)CCOC(=O)C(O)(c1ccccc1)c1ccccc1` [Methylbenactyzine Bromide], the “z-score of subpopulation abundance” value was -0.58.
In the case of `COc1ccc(C(CN(C)C)C2(O)CCCCC2)cc1` (stereo not given) [Venlafaxine], the “z-score of subpopulation abundance” value is reported as 0.97.
For `O=c1cccc2n1C[C@@H]1CNC[C@H]2C1` [Cytisine], the “z-score of subpopulation abundance” value was 0.11.
For `CC(C)(O)C(Cl)(Cl)Cl` [Chlorobutanol], the “z-score of subpopulation abundance” value was 0.52.
In the case of `C[N+]12CCC(CC1)C(OC(=O)C(O)(c1ccccc1)c1ccccc1)C2` (stereo not given) [Clidinium Bromide], the “z-score of subpopulation abundance” value is reported as 0.83.
`NCCc1c[nH]c2ccc(O)cc12` [Serotonin HCl] was tested, and the “z-score of subpopulation abundance” value was -0.51.
`NC(=O)CN1CCCC1=O` [Piracetam] was tested, and the “z-score of subpopulation abundance” value was 1.37.
`CC(C)=CCOc1c2occc2cc2ccc(=O)oc12` [Imperatorin] was tested, and the “z-score of subpopulation abundance” value was 0.92.
In the case of `COc1cc2c(cc1OC)C1CC(=O)C(CC(C)C)CN1CC2` (stereo not given) [Tetrabenazine (Xenazine)], the “z-score of subpopulation abundance” value is reported as -0.11.
For `CCCCCCCCCCCCCCCC[n+]1ccccc1` [Cetylpyridinium Chloride], the “z-score of subpopulation abundance” value was 4.67.
For `COc1ccc(C(CN(C)C)C2(O)CCCCC2)cc1` (stereo not given) [Venlafaxine HCl], the “z-score of subpopulation abundance” value was -0.06.
`N[C@@H]1C[C@H]1c1ccccc1` [Tranylcypromine (2-PCPA) HCl] was tested, and the “z-score of subpopulation abundance” value was -0.31.
`CC[C@H]1CN2CC[C@]3(C(=O)Nc4ccccc43)[C@@H]2C[C@@H]1/C(=C\OC)C(=O)OC` [Rhynchophylline] was tested, and the “z-score of subpopulation abundance” value was 0.24.
`CC(C)N(CCC(C(N)=O)(c1ccccc1)c1ccccn1)C(C)C` (stereo not given) [Disopyramide] was tested, and the “z-score of subpopulation abundance” value was -0.22.
`CCN1CC2(OC(=O)c3ccccc3NC(C)=O)CCC(OC)C34C1C(CC23)C1(O)CC(OC)C2CC4C1(O)C2OC` (stereo not given) [Lappaconitine] was tested, and the “z-score of subpopulation abundance” value was 0.55.
For `C#C[C@]1(O)C=C[C@H]2[C@@H]3CCC4=CC(=O)CC[C@@H]4[C@H]3CC[C@@]21CC` [Gestodene], the “z-score of subpopulation abundance” value was -0.97.
`CCOC(=O)Nc1ccc(NCc2ccc(F)cc2)cc1N` [Retigabine] was tested, and the “z-score of subpopulation abundance” value was -1.25.
For `CN1[C@@H]2CC[C@H]1C[C@@H](OC(=O)[C@H](CO)c1ccccc1)C2` [Hyoscyamine], the “z-score of subpopulation abundance” value was 0.31.
For `O=[N+]([O-])C(Br)(CO)CO` [Bronopol], the “z-score of subpopulation abundance” value was 0.26.
For `CCN(C)C(=O)Oc1cccc([C@H](C)N(C)C)c1` [Rivastigmine], the “z-score of subpopulation abundance” value was -1.09.
For `C[N+]1(C)[C@@H]2C[C@@H](OC(=O)[C@H](CO)c3ccccc3)C[C@H]1[C@@H]1O[C@@H]12` [Methscopolamine], the “z-score of subpopulation abundance” value was 0.27.
In the case of `CN(C)[C@@H]1C(=O)C(C(N)=O)=C(O)[C@@]2(O)C(=O)C3=C(O)c4c(O)cccc4[C@@](C)(O)[C@H]3[C@H](O)[C@@H]12` [Oxytetracycline Dihydrate], the “z-score of subpopulation abundance” value is reported as -0.6.
With `CN1[C@@H]2C[C@@H](OC(=O)[C@H](CO)c3ccccc3)C[C@H]1[C@@H]1O[C@@H]12` [Scopolamine HBr] the “z-score of subpopulation abundance” value was 0.22.
In the case of `C=CC[C@]1(O)CC[C@H]2[C@@H]3CCC4=CC(=O)CCC4=C3C=C[C@@]21C` [Altrenogest], the “z-score of subpopulation abundance” value is reported as -0.55.
For `COc1ccc2c3c([nH]c2c1)C(C)=NCC3` [Harmaline], the “z-score of subpopulation abundance” value was -7.5.
In the case of `COC(=O)C1=CCCN(C)C1` [Arecoline HBr], the “z-score of subpopulation abundance” value is reported as 0.1.
For `Nc1ccncc1` [4-Aminopyridine], the “z-score of subpopulation abundance” value was 0.6.
With `CN(C)C(=O)Oc1cccc([N+](C)(C)C)c1` [Neostigmine Bromide] the “z-score of subpopulation abundance” value was 0.79.
With `C[CH2][Hg][S]c1ccccc1C(=O)[O-].[Na+]` [Thimerosal] the “z-score of subpopulation abundance” value was 11.1.
In the case of `CN1[C@@H]2CC[C@H]1C[C@@H](OC(=O)C(CO)c1ccccc1)C2` (stereo not given in full) [Atropine sulfate monohydrate], the “z-score of subpopulation abundance” value is reported as -0.08.
For `Cn1cc(C2=C(c3cn(C4CCN(Cc5ccccn5)CC4)c4ccccc34)C(=O)NC2=O)c2ccccc21`, the “z-score of subpopulation abundance” value was 0.66.
